Results: PubChem BioAssay AID1159580 (chemical genetic matrix, 2015)
The campaign covered roughly 5,500 compounds. About 2,000 (36%) were called active. Roughly 18% stayed inconclusive and do not appear here. Cut-off read from the data, not from the text of the source: active = normalized growth mostly below about 0.91 (no sharp cut-off); inconclusive = no clear call, values can overlap the other calls; inactive = mostly above about 0.92. Some of the results follow.

Experiment: chemical genetic growth profiling, strain panel (AID 1159580);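 note: tested at 20 µM; growth read once vehicle control cultures reached saturation at 30 °C; 1 = growth at the plate median or of vehicle wells; lower values mean less growth of the strain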
Conditions: S. cerevisiae deletion strains, growth OD

Measured: normalized growth

O=c1c(-c2ccc(O)cc2)coc2c(C3O[C@H](CO)[C@@H](O)[C@H](O)[C@H]3O)c(O)ccc12 (stereo not given in full)
inactive: locus YAL021C, strain ccr4, hits give low values 1.01 | locus YAL026C, strain drs2, hits give low values 0.991 | locus YAL030W, strain snc1, hits give low values 0.982 | locus YBL061C, strain skt5, hits give low values 0.977 | locus YBR009C, strain hhf1, hits give low values 0.957 | locus YBR023C, strain chs3, hits give low values 0.991 | locus YBR171W, strain sec66, hits give low values 0.977 | locus YBR231C, strain swc5, hits give low values 0.979 | locus YBR279W, strain paf1, hits give low values 0.985 | locus YCL011C, strain gbp2, hits give low values 0.968 | locus YCL016C, strain dcc1, hits give low values 0.991 | locus YCL061C, strain MRC1, hits give low values 0.994 | locus YCL069W, strain vba3, hits give low values 0.973 | locus YCR088W, strain abp1, hits give low values 0.996 | locus YDL005C, strain med2, hits give low values 0.978 | locus YDL040C, strain nat1, hits give low values 0.977 | locus YDR001C, strain nth1, hits give low values 0.978 | locus YDR069C, strain doa4, hits give low values 1 | locus YDR137W, strain rgp1, hits give low values 0.995 | locus YDR159W, strain sac3, hits give low values 0.933 | locus YDR195W, strain ref2 0.951 | locus YDR297W, strain sur2, hits give low values 0.978 | locus YDR334W, strain swr1, hits give low values 0.973 | locus YDR335W, strain msn5, hits give low values 0.987 | locus YDR392W, strain spt3, hits give low values 0.876 | locus YEL003W, strain gim4, hits give low values 0.979 | locus YEL037C, strain rad23, hits give low values 0.973 | locus YEL061C, strain CIN8 (second series), hits give low values 0.974 | locus YER015W, strain faa2, hits give low values 0.993 | locus YER016W, strain bim1, hits give low values 0.989 | locus YER111C, strain swi4, hits give low values 0.98 | locus YER155C, strain BEM2 (second series), hits give low values 0.947 | locus YFR010W, strain ubp6, hits give low values 0.977 | locus YGL167C, strain pmr1, hits give low values 0.965 | locus YGL173C, strain kem1, hits give low values 0.977 | locus YGL227W, strain vid30, hits give low values 0.982 | locus YGL240W, strain doc1, hits give low values 0.957 | locus YGL253W, strain hxk2, hits give low values 0.982 | locus YHR013C, strain ard1, hits give low values 0.921 | locus YHR027C, strain rpn1, hits give low values 0.987 | locus YHR030C, strain SLT2, hits give low values 0.957 | locus YHR079C, strain IRE1, hits give low values 0.976 | locus YHR142W, strain chs7, hits give low values 1.04 | locus YJL092W, strain hpr5, hits give low values 0.992 | locus YJL095W, strain BCK1 (second series), hits give low values 0.987 | locus YJL095W, strain BCK1, hits give low values 0.973 | locus YJL115W, strain asf1, hits give low values 0.98 | locus YJL129C, strain trk1, hits give low values 0.997 | locus YJL154C, strain vps35, hits give low values 0.972 | locus YJL164C, strain tpk1, hits give low values 0.999 | locus YJL166W, strain qcr8, hits give low values 0.98 | locus YJL187C, strain SWE1, hits give low values 0.977 | locus YJR066W, strain TOR1, hits give low values 0.898 | locus YKL160W, strain elf1, hits give low values 1.04 | locus YKR026C, strain gcn3, hits give low values 0.982 | locus YKR091W, strain srl3, hits give low values 0.98 | locus YLL001W, strain dnm1, hits give low values 0.99 | locus YLL026W, hits give low values 0.993 | locus YLL041C, strain sdh2, hits give low values 0.992 | locus YLR027C, strain aat2, hits give low values 0.965 | locus YLR113W, strain HOG1, hits give low values 1 | locus YLR221C, strain rsa3, hits give low values 0.985 | locus YLR258W, strain gsy2, hits give low values 0.982 | locus YLR262C, strain YPT6 (second series), hits give low values 0.997 | locus YLR320W, strain mms22, hits give low values 0.988 | locus YLR342W, strain FKS1, hits give low values 0.974 | locus YLR357W, strain rsc2, hits give low values 0.957 | locus YLR370C, strain arc18, hits give low values 0.981 | locus YLR384C, strain iki3, hits give low values 0.975 | locus YML120C, strain ndi1, hits give low values 0.995 | locus YMR058W, strain fet3, hits give low values 0.969 | locus YMR125W, strain sto1, hits give low values 0.954 | locus YMR129W, hits give low values 0.962 | locus YMR205C, strain PFK2, hits give low values 0.941 | locus YMR231W, strain pep5, hits give low values 0.985 | locus YNL071W, strain lat1, hits give low values 0.979 | locus YNL183C, strain NPR1, hits give low values 0.91 | locus YNL209W, strain ssb2, hits give low values 0.984 | locus YNL248C, strain rpa49, hits give low values 1.03 | locus YNL322C, strain KRE1 (second series), hits give low values 0.982 | locus YNR049C, strain mso1, hits give low values 0.973 | locus YOR001W, strain rrp6, hits give low values 1.01 | locus YOR070C, strain gyp1, hits give low values 0.983 | locus YOR080W, strain dia2, hits give low values 0.98 | locus YOR083W, strain WHI5, hits give low values 1.06 | locus YOR106W, strain vam3, hits give low values 1.01 | locus YOR231W, strain MKK1, hits give low values 0.96 | locus YOR265W, strain rbl2, hits give low values 0.989 | locus YOR270C, strain vph1, hits give low values 0.969 | locus YOR290C, strain snf2, hits give low values 0.921 | locus YPL051W, strain arl3, hits give low values 1.01 | locus YPL078C, strain atp4, hits give low values 1.01 | locus YPL106C, strain sse1, hits give low values 0.93 | locus YPL240C, strain hsp82, hits give low values 1.01 | locus YPL256C, strain CLN2, hits give low values 0.979
